Assay type in all cases: functional
The target of assay [1] is Solute carrier family 2, facilitated glucose transporter member 1 (Homo sapiens) (UniProt P11166). Description: ST_JUDE_LEISH: Cytotoxicity at 2uM final concentration against transgenic Leishmania Mexicana promastigotes LmGLUT1 that are glucose transport deficient and complemented with the human glucose transporter GLUT1. Activity is measured by DNA content using SYBR green in vitro.

Assay [2] addresses Hexose transporter 1 (Plasmodium falciparum) (UniProt O97467). Description: ST_JUDE_LEISH: Cytotoxicity at 2uM final concentration against transgenic Leishmania Mexicana promastigotes LmPfHT that are glucose transport deficient and complemented with the Plasmodium falciparum hexose transporter. Activity is measured by DNA content using SYBR green in vitro.
In assay [3] the target is Glucose transporter (Leishmania mexicana) (UniProt O61059). In words: ST_JUDE_LEISH: Cytotoxicity at 2uM final concentration against transgenic Leishmania Mexicana promastigotes LmGT2 that are glucose transport deficient and complemented with the L. Mexicana glucose transporter 2. Activity is measured by DNA content using SYBR green in vitro.

Solute carrier family 2, facilitated glucose transporter member 1 (Homo sapiens), sequence (P11166 whole entry): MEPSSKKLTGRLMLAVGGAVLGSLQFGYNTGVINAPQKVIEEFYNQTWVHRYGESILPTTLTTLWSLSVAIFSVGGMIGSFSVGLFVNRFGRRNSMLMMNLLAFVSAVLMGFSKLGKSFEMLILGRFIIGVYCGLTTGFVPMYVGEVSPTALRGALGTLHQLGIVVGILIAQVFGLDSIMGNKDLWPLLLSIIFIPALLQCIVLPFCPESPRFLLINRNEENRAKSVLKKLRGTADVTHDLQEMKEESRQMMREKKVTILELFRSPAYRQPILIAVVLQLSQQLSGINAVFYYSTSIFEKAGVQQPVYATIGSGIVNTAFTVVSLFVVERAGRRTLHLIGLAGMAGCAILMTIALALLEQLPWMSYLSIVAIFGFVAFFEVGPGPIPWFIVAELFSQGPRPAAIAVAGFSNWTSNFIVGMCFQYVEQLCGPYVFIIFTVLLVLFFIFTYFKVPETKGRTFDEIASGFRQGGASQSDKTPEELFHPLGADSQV

By inhibition is commonly meant the drop in the measured response relative to a control, in per cent. Turning to `CCOc1ccc2nc3cc(NC(=O)c4ccco4)ccc3c(N)c2c1`, the inhibition was found to be 3.66% in assay [1], 3.27% in assay [2] and 2.78% in assay [3].

Regarding `CN(Cc1ccc(-c2ccc(C(F)(F)F)cc2)cc1)C(=O)Cn1c(CCc2cccc(F)c2F)cc(=O)c2ccc(OCCCN3CCCCC3)cc21`, the inhibition in assay [1] is 1.01%; in assay [2], 0.66%; in assay [3], -0.5%.

Take `CC(=O)Nc1nc(C(=O)Nc2ccc(-c3cccc(-c4nc5cc(F)ccc5[nH]4)c3)cc2)cs1`: the inhibition in assay [1] amounted to 2.47%; in assay [2] it was 2.89%; in assay [3], 3.35%.

In the case of `COc1ccc(Nc2nc(N/N=C/c3cc(Br)ccc3O)nc(Nc3ccc([N+](=O)[O-])cc3)n2)cc1`, the inhibition in assay [1] is 0.02%; in assay [2] it was -2.54%; in assay [3] it was 1.51%.

With `FC(F)(F)c1ccc2c(NCCCNc3ccnc4cc(C(F)(F)F)ccc34)ccnc2c1`, the figures for the inhibition in assay [1], in assay [2] and in assay [3] were -2.25%, 3.22% and -4.41%, respectively.

As for `CC(C)c1ccc(NC(=O)N[C@H]2CCN(CCCCCNC(=O)/C=C/c3ccc(Cl)c(Cl)c3)C2)cc1`, the inhibition was 2.04% in assay [1], -3.46% in assay [2] and 2.9% in assay [3].

Consider `COc1cc(NC(=O)N2CCOC(CCN3CCC(c4ccccc4)CC3)(c3ccc(Cl)c(Cl)c3)C2)cc(OC)c1OC` (stereo not drawn), for which the values for the inhibition in assay [1], in assay [2] and in assay [3] were 3.7%, 2.95% and 1.05%, respectively.

With `COc1ccc2nccc([C@@H](O)CN3CCC(NCc4nc5cc(F)cc(F)c5[nH]4)CC3)c2c1`, the figures for the inhibition in assay [1], in assay [2] and in assay [3] were 3.31%, 4.04% and -0.63%, respectively.

With `Cc1nn(CCOC(=O)NC(NCC2COc3ccccc3O2)C(Cl)(Cl)Cl)cc1[N+](=O)[O-]` (stereo not drawn), the inhibition in assay [1] is 0.33%; in assay [2] it was -0.07%; in assay [3], -1.73%.

For `CCOc1ccc2nc3cc([N+](=O)[O-])ccc3c(N)c2c1`, the inhibition in assay [1] stood at 6.85%; in assay [2], 7.59%; in assay [3] it was 2.01%.

Take `O=C(Nc1cccc(C(F)(F)F)c1)c1cc([N+](=O)[O-])cc2cn[nH]c12`: the inhibition came out at 6.35% in assay [1], 5.74% in assay [2] and 1.24% in assay [3].

Regarding `Nc1cccc(CNCc2cccc(-c3ccc(-c4nc5ccccc5[nH]4)s3)c2)c1`, the inhibition came out at 7.77% in assay [1], 8.55% in assay [2] and 5.7% in assay [3].

Turning to `Cc1nc(C)c(-c2ccc(Oc3ccc(OC(F)(F)F)cc3)cc2)c(OC(=O)c2ccccc2)c1Cl`, the inhibition is 2.27% in assay [1], 3.78% in assay [2] and 2.37% in assay [3].

Turning to `CC(=O)N(Cc1ccc(CC(C)NCCc2cccc(Cl)c2)cc1)Cc1ccc(CC(C)NCCc2cccc(Cl)c2)cc1` (stereo not drawn), the inhibition in assay [1] was 83.6%; in assay [2], 72.7%; in assay [3], 99.7%.

As for `Cc1cccc(C)c1CNc1ccnc2ccccc12`, the inhibition in assay [1] is 1.11%; in assay [2] it was 2.91%; in assay [3], 6.9%.

Take `O=C(NCCN1CCC(c2ncc(-c3ccccc3)o2)CC1)c1ccc(NC(=O)c2ccc(Cl)cc2)cc1`: the inhibition is 0.84% in assay [1], 2.19% in assay [2] and 1.19% in assay [3].

For the compound `CC(=O)Nc1nc(C(=O)Nc2ccc(-c3ccc(-c4nc5cc(F)ccc5[nH]4)cc3)cc2)cs1`, the inhibition in assay [1] is 2.38%; in assay [2], -2.61%; in assay [3], -1.02%.

On to `Cc1cc(=NN=Cc2ccc(F)cc2)c2cccc(C)c2[nH]1`, for which the inhibition in assay [1] worked out at 3.22%; in assay [2] it was 2.28%; in assay [3] it was 3.02%.

On to `Oc1cccc2ccc(Nc3ccccn3)nc12`, for which the results for the inhibition in assay [1], in assay [2] and in assay [3] were 0.94%, 2.29% and -0.77%, respectively.

As to `Cc1noc(C)c1-c1cccc(CNCc2cccc(-c3ccc(-c4nc5cccc(C)c5[nH]4)s3)c2)c1`, the inhibition in assay [1] came out at 2.85%; in assay [2], 2.47%; in assay [3] it was 2.66%.

In the case of `O=c1cc(NCCCNCc2[nH]c3cc(Cl)cc(Cl)c3c2Cn2cccn2)[nH]c2ccccc12`, the values for the inhibition in assay [1], in assay [2] and in assay [3] were 0.47%, -1.31% and 1.93%, respectively.

Regarding `Cc1cccc2nc(-c3ccc(-c4ccc(NC(=O)Nc5ccsc5)cc4)cc3)[nH]c12`, the inhibition in assay [1] is 0.7%; in assay [2], -0.26%; in assay [3], -0.35%.

Turning to `CN1CCCN(Cc2ccc(-c3cccc(NC(=O)c4cccc(C#N)c4)c3)cc2)CC1`, the inhibition in assay [1] is 8.55%; in assay [2], 4.85%; in assay [3] it was 5.62%.

For `O=C(Cn1cnc2c(nnn2Cc2ccccc2F)c1=O)Nc1ccc2c(c1)OCCO2`, the inhibition in assay [1] is 1.31%; in assay [2], 0.66%; in assay [3] it was -0.43%.

As to `O=C(/C=C/c1ccc(Cl)c(Cl)c1)NC1CCC(CN2CCC(c3cc4ccccc4[nH]3)CC2)CC1` (stereo not drawn), the inhibition in assay [1] was 0.13%; in assay [2], 2.67%; in assay [3], 1.06%.

Turning to `O=C(c1cc(-c2ccco2)n[nH]1)N1CCN(S(=O)(=O)c2ccc(Cl)cc2)CC1`, the inhibition was -0.38% in assay [1], -0.62% in assay [2] and -1.09% in assay [3].

Turning to `O=C(/C=C/c1cc([N+](=O)[O-])ccc1Cl)N1CCC(CCN2CCC(c3c[nH]c4ccccc34)CC2)CC1`, the inhibition worked out at 2.1% in assay [1], 3.61% in assay [2] and 0.76% in assay [3].

`Cc1[nH]c(C)c(-c2ccc(OCCCCSc3ccncc3)cc2)c(=O)c1Br`: the inhibition in assay [1] came out at 8.71%; in assay [2], 6.45%; in assay [3], 8.94%.

Regarding `Cc1cc(N[C@@H](Cc2ccccc2)C(=O)NCCc2ccccc2)nc(NCCc2ccccc2)n1`, the inhibition is 4.48% in assay [1], 3.79% in assay [2] and 4.38% in assay [3].

With `COc1ccc2nccc([C@@H](O)CN3CCC(NCc4cc5sccc5nc4C(F)(F)F)CC3)c2c1`, the inhibition is 3.75% in assay [1], 1.89% in assay [2] and -4.21% in assay [3].

Regarding `Cc1cccc2nc(-c3ccc(-c4cccc(CNCc5cnn(-c6ccccc6)n5)c4)s3)[nH]c12`, the figures for the inhibition in assay [1], in assay [2] and in assay [3] were 3.52%, 2.05% and 1.93%, respectively.

For the compound `O=C(Cc1ccccc1)NC(c1ccccc1)c1ccc2cccnc2c1O` (stereo not drawn), the values for the inhibition in assay [1], in assay [2] and in assay [3] were 2.31%, 0.51% and -1.17%, respectively.

Regarding `CC(C)n1cc2c(ccc3nc(N)nc(N)c32)n1`, the inhibition was 7.23% in assay [1], 17.1% in assay [2] and 5.96% in assay [3].

As for `CC(CN1CCN(C)CC1)C(=O)Nc1cccc(-c2cccc(-c3nc4cc(F)ccc4[nH]3)c2)c1` (stereo not drawn), the inhibition in assay [1] is 6.87%; in assay [2], 5.83%; in assay [3], 5.91%.

Take `CCN(C(=O)NC)C1c2cc(C#N)ccc2OC(C)(C)C1O` (stereo not drawn): the inhibition in assay [1] is 2.85%; in assay [2], 1.33%; in assay [3] it was 1.87%.

On to `Nc1ncc(-c2ccccc2)cc1-c1nc2cc(Cl)c(F)cc2[nH]1`, for which the inhibition amounted to 7.29% in assay [1], 8.28% in assay [2] and 3.16% in assay [3].

Values taken from ChEMBL document CHEMBL3433997, “St. Jude Leishmania screening dataset” (2016).
